Data reported in the supplement of paper PMC11732987, “Enantioselective OTUD7B fragment discovery through chemoproteomics screening and high-throughput optimisation” (Communications Chemistry, 2025).

Experiments:
Experiment in all cases: log2 ratio of Biotin-Ahx-Ub-VS probe labelling (fragment/DMSO); higher = less target engagement (more negative = stronger competition), active = hit call of the paper (q ≤ 0.05, log2 ratio ≤ -1)
Details in all cases: compound concentration: 200 uM; treatment time: 3 h
[1] = target: USP9X (UniProt Q93008)
In short: (§1)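 In triplicate, 495 µg of HEK293T lysate per sample was incubated with fragment at 200 µM or vehicle for 3 h. Biotin-Ahx-Ub-VS was then added to 0.5 µM final for 1 h, and labelled DUBs were captured with NeutrAvidin, digested with LysC and trypsin, and measured by diaPASEF LC-MS/MS. Data are average log2 fragment/vehicle ratios by unpaired t-test from global-median-normalised Spectronaut label-free quantities, restricted to proteins with ≥2 unique peptides.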

[2] = target: UniProt O00487
In short: as §1

[3] = target: UniProt O00507
In short: as §1

[4] = target: UniProt P51784
In short: as §1

[5] = target: T1, UniProt Q5T2D3
T1 sequence (whole entry): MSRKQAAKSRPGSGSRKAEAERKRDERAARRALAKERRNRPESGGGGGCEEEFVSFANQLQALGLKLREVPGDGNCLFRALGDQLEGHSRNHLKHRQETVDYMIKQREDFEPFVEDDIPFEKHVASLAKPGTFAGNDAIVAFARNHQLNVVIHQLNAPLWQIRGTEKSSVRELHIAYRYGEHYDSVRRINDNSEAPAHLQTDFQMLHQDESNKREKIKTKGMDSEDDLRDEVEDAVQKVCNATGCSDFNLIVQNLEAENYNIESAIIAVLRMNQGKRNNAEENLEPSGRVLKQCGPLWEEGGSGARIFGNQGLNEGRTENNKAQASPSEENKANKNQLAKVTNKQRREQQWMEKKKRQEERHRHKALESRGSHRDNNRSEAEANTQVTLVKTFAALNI
In short: as §1

[6] = target: T2, UniProt Q8TE49
T2 sequence (whole entry): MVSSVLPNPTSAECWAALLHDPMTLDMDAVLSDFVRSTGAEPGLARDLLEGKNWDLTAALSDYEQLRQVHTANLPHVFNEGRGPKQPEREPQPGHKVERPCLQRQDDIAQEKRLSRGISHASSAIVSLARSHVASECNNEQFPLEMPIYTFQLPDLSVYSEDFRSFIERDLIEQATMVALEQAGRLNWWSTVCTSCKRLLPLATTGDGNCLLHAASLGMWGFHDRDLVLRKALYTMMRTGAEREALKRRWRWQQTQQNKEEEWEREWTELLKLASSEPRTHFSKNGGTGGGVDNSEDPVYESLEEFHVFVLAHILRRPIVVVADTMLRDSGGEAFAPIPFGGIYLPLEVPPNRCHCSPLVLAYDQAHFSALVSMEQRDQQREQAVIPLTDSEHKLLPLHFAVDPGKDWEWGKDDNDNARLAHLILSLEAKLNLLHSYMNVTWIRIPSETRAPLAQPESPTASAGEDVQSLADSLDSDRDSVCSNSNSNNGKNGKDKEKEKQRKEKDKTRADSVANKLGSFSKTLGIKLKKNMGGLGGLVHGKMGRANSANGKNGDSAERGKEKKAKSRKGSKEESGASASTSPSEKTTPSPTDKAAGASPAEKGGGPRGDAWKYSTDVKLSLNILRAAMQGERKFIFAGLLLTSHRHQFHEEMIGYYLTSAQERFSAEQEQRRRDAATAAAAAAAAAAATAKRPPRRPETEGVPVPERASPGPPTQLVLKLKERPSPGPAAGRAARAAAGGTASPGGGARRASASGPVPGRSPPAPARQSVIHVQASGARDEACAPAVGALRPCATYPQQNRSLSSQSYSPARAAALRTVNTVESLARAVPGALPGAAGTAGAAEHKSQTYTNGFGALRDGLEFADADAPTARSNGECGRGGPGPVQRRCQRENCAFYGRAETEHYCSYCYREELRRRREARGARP
In short: as §1

[7] = target: T3, UniProt Q9P2H5
T3 sequence (whole entry): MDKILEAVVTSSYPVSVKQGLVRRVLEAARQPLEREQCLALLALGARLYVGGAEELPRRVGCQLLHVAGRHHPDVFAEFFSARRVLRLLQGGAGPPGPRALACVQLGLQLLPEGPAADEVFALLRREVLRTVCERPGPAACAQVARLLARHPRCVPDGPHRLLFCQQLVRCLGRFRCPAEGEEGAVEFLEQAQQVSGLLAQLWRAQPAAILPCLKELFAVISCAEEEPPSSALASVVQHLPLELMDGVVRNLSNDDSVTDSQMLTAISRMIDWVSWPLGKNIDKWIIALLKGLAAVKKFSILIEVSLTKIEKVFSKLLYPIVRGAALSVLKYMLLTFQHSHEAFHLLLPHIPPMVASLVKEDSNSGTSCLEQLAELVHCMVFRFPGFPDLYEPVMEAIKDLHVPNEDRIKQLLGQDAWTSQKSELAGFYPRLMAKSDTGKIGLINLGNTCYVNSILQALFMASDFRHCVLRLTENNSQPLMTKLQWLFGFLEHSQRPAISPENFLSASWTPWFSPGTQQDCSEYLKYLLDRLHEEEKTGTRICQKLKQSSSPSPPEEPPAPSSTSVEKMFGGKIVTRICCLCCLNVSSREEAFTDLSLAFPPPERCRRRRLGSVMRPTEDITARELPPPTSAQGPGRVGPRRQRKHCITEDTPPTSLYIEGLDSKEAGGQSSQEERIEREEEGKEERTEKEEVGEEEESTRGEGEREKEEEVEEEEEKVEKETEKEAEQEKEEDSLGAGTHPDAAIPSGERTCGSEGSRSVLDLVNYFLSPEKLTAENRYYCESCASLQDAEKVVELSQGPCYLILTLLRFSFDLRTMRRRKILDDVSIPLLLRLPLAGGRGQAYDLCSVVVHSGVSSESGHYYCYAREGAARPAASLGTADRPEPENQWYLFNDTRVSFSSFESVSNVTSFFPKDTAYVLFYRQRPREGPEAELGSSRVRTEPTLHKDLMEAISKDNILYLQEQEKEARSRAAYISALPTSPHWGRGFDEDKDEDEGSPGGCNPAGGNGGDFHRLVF
In short: as §1

[8] = target: T4, UniProt Q9UGI0
T4 sequence (whole entry): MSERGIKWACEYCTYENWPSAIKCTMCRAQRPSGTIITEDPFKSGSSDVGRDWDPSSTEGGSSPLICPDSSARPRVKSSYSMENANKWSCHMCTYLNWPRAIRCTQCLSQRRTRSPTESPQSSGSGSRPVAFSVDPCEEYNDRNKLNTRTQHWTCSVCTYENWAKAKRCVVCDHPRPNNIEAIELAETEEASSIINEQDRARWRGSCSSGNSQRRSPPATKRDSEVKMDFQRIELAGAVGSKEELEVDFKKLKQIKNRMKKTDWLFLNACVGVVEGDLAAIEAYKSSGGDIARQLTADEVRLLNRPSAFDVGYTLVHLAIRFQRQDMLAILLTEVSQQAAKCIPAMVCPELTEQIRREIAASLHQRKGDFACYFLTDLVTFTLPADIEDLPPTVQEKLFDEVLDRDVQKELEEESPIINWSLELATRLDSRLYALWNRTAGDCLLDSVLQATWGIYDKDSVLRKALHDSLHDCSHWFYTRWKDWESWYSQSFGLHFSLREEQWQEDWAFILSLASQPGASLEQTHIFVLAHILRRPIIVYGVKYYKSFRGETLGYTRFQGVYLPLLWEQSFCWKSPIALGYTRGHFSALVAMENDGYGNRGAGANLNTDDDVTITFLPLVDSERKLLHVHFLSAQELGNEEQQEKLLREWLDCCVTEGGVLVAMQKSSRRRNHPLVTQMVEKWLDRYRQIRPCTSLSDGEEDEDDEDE
In short: as §1

[9] = target: T5, YOD1 (UniProt Q5VVQ6)
T5 sequence (whole entry): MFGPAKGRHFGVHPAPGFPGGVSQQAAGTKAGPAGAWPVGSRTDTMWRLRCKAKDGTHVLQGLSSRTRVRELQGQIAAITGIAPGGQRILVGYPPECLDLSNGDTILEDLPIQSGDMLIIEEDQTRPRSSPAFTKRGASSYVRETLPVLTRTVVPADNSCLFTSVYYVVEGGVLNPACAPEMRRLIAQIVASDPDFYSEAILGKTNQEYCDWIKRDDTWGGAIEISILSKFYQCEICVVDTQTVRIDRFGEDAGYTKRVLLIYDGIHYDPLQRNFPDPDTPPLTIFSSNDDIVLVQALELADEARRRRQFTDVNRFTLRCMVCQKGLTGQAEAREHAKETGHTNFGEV
In short: as §1

Measured: log2 ratio of Biotin-Ahx-Ub-VS probe labelling

Chain of USP9X (Q93008 whole entry, the tested form may be a part): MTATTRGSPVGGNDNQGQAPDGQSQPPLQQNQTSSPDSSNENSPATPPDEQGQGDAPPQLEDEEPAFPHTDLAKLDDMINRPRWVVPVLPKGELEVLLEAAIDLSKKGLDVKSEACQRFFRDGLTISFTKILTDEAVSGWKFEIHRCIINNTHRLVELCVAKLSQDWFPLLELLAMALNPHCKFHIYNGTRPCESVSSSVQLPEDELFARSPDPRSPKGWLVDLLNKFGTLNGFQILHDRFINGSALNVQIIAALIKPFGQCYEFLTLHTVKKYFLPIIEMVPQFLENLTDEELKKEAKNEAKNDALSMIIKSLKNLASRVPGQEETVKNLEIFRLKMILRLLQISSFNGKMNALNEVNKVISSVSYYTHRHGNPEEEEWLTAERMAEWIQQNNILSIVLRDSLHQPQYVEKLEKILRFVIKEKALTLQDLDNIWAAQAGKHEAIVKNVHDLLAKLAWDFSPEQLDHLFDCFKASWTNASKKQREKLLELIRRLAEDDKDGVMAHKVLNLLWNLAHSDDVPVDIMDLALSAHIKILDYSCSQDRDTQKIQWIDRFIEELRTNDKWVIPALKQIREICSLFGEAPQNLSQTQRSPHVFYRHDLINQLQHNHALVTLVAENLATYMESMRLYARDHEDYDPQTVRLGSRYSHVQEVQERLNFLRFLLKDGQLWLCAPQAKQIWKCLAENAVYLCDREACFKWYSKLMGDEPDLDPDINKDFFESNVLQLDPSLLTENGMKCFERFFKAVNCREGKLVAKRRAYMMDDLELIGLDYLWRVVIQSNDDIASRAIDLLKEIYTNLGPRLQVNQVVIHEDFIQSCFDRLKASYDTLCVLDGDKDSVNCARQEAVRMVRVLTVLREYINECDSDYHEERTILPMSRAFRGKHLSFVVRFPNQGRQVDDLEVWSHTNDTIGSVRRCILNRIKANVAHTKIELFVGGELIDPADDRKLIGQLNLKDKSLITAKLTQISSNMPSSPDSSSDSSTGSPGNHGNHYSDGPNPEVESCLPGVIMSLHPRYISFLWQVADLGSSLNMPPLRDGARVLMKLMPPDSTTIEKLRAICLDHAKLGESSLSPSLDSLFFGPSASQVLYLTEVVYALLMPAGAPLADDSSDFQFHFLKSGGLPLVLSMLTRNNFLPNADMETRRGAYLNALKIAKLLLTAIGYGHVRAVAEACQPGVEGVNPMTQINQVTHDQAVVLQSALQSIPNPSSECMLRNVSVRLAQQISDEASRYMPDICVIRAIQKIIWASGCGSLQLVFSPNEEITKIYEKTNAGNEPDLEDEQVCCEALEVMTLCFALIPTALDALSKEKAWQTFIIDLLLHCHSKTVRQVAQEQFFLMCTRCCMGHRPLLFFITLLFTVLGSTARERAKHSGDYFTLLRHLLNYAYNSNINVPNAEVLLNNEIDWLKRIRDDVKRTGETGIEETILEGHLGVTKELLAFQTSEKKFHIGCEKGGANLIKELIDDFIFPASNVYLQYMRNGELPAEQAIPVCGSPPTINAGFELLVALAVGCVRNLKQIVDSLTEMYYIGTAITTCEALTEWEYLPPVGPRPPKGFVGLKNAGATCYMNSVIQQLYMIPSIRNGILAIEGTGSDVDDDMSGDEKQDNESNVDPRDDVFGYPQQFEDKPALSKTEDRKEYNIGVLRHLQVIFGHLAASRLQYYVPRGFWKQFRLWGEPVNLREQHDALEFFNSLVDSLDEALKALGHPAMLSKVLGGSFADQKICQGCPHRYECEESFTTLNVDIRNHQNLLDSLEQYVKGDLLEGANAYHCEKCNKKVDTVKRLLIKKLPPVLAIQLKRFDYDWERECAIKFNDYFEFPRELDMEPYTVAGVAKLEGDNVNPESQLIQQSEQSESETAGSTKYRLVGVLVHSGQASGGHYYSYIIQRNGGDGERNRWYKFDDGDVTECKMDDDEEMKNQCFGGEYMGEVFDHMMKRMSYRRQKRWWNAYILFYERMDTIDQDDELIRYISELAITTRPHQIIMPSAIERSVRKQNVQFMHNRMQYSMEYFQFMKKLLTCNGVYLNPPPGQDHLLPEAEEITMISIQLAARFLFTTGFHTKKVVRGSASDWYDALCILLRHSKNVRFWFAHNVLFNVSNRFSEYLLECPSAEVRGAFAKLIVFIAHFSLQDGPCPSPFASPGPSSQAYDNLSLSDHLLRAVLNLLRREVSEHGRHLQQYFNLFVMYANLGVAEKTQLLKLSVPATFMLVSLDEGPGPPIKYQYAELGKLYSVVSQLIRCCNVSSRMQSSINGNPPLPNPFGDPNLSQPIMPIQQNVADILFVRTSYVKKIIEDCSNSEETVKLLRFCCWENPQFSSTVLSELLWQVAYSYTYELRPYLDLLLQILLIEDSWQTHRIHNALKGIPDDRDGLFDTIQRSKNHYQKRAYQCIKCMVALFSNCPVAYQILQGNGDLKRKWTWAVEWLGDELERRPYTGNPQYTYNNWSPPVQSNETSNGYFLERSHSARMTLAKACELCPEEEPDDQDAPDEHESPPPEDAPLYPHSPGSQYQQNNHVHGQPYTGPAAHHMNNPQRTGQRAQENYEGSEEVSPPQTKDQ
Chain of UniProt P51784 (P51784 whole entry): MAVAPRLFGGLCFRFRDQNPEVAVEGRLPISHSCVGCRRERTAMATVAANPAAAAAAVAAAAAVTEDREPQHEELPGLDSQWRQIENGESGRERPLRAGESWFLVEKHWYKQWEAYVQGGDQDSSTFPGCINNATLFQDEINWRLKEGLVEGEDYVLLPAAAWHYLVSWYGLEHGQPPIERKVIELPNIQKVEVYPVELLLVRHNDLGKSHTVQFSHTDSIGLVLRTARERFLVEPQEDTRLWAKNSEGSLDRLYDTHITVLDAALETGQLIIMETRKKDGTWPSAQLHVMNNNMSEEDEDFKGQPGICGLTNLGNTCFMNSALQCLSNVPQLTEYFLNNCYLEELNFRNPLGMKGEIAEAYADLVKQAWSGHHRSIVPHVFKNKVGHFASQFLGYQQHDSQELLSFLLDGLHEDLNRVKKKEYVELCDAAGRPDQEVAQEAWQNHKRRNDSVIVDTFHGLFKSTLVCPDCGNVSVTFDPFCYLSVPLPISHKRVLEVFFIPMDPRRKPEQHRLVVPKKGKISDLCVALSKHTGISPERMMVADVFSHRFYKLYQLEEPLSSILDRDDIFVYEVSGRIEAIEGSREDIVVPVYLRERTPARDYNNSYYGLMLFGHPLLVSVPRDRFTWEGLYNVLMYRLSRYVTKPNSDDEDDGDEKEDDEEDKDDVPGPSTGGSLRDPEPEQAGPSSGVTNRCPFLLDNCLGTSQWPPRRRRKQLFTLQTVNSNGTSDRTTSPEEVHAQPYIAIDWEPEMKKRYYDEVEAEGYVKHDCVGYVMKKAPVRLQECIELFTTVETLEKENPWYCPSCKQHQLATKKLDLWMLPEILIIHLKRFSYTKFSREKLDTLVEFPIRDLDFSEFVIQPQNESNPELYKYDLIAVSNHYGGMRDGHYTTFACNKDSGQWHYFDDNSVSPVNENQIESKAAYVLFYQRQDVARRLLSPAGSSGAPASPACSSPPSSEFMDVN
Chain of UniProt O00487 (O00487 whole entry): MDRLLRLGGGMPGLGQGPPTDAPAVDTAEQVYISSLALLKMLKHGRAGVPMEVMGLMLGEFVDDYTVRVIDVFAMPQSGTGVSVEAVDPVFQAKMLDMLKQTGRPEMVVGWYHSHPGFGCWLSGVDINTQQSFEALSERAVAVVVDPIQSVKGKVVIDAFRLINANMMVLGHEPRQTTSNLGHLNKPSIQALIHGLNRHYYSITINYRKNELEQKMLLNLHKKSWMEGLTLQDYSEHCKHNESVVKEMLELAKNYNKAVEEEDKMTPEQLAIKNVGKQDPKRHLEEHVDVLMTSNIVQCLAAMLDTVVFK

O=C(CCl)N1CCC(c2ccn[nH]2)C1 (centres undefined)
inactive: [1] -0.391 | [2] 0.0518 | [3] -0.147 | [4] -0.136 | [5] -0.179 | [6] -0.464 | [7] -0.282 | [8] -0.767 | [9] 0.0756
